The subject of one test is Staphylococcus aureus. The conditions noted are these: Concentration 32 ug.mL-1;; ASSAY_TEST Inhibition of Bacterial Growth; detection method Absorption (OD600); MEDIA CAMHB; plate type 384well; NBS; CORNING #3640; time 18 hr.
In another test the test system is Escherichia coli. The conditions noted are these: Concentration 32 ug.mL-1;; ASSAY_TEST Inhibition of Bacterial Growth; detection method Absorption (OD600); MEDIA CAMHB; plate type 384well; NBS; CORNING #3640; time 18 hr.

Measured potencies and affinities stand elsewhere.

As for `Cc1ccc(NC(=O)Cn2nc3c(SC4CCCCC4)nccn3c2=O)cc1F`, the Inhibition (usually the relative decrease from the control value, in per cent) in the test on Staphylococcus aureus is given as 10.42%; with Escherichia coli, -1.05%.
The like results for `COc1ccc(C)cc1NC(=O)Cn1nc2c(N3CCSCC3)nc3ccccc3n2c1=O` were, in that order, 9.36% and 0.1%.
For the compound `COc1cccc(Cn2nc3c(=O)n(-c4cccc(Cl)c4C)ccn3c2=O)c1`, the Inhibition is -6.87% with Staphylococcus aureus and -16.22% in the test with Escherichia coli.
For `Cc1ccc(-c2noc(Cn3nc4ccc(-c5ccccc5)nn4c3=O)n2)cc1`, in that order: -9.52% and -11.36%.
The like results for `Cc1ccc(Cl)cc1NC(=O)Cn1nc2c(N3CCOCC3)nc3ccccc3n2c1=O` were, in that order, -1.67% and -9.52%.
The like results for `COc1ccccc1-n1ccn2c(SCc3cccc(Cl)c3)nnc2c1=O` were, in that order, -2.16% and -0.92%.
For the compound `Cc1cccc(NC(=O)Cn2nc3c4cc(-c5ccc(F)cc5)nn4ccn3c2=O)c1C`, the Inhibition in the test with Staphylococcus aureus is -2.18%; in the test on Escherichia coli it was -5.27%.
The like results for `CC(C)CCn1c(=O)c2sccc2n2c(=O)n(Cc3ccccc3Cl)nc12` were, in that order, 8.43% and 1.09%.
For `CCc1nnc2c(S(=O)(=O)N(Cc3ccc(F)cc3)c3cccc(Cl)c3)cccn12`, in that order: 8.4% and -8.07%.
The like results for `Cc1c(Cl)cccc1NC(=O)CSc1nc2ccccc2n2c(C)nnc12` were, in that order, 7.92% and 3.58%.
Consider `CC(C)c1ccc(N(Cc2ccc(Cl)cc2)S(=O)(=O)c2cccn3cnnc23)cc1`, for which the Inhibition in the test with Staphylococcus aureus is reported as 8.06%; in the test with Escherichia coli, 3.76%.
The like results for `Cc1nnc2c(=O)n(CC(=O)Nc3ccccc3Br)c3ccccc3n12` were, in that order, 16.36% and 5.04%.
For `O=S(=O)(c1ccc2nncn2c1)N(Cc1cc(F)cc(F)c1)c1cccc(F)c1`, in that order: 5.24% and -5.68%.
The like results for `Cc1ccc(Sc2nccn3c(=O)n(CC(=O)Nc4ccc(C)cc4Br)nc23)c(C)c1` were, in that order, 8.09% and -4.19%.
In the case of `CCCCOc1ccc(-c2cc3c4nnc(SCC(=O)Nc5cc(C)ccc5OC)n4ccn3n2)cc1`, the Inhibition in the test with Staphylococcus aureus is listed as -29%; with Escherichia coli, -22.73%.
The like results for `CCCc1nnc2c(=O)n(CC(=O)Nc3cccc(Br)c3)c3ccccc3n12` were, in that order, 8.23% and -5.6%.
Consider `O=S(=O)(c1cccn2cnnc12)N(Cc1cccc(F)c1)c1cccc(Cl)c1`, for which the Inhibition with Staphylococcus aureus is reported as 6.21%; with Escherichia coli, -7.43%.
Regarding `CCc1nnc2c(=O)n(CC(=O)Nc3ccc(Br)cc3F)c3ccccc3n12`, the Inhibition is listed as -3.08% in the test with Staphylococcus aureus and 3.54% in the test on Escherichia coli.
The like results for `COc1ccc(CNC(=O)CSc2nnc3c4cc(-c5ccc(OC)cc5)nn4ccn23)cc1` were, in that order, 4.43% and 0.23%.
With `CCCCOc1ccc(-c2cc3c4nnc(SCC(=O)NCc5ccc(C)cc5)n4ccn3n2)cc1`, the Inhibition in the test on Staphylococcus aureus was 2.78%; with Escherichia coli, -5.47%.
The like results for `CCc1ccccc1Sc1nccn2c(=O)n(CC(=O)Nc3cccc(C)c3)nc12` were, in that order, 2.29% and -6.79%.
The like results for `COc1cccc(CN(c2ccc(C(C)C)cc2)S(=O)(=O)c2cccn3cnnc23)c1` were, in that order, 7.94% and -1.44%.
For the compound `CCOc1ccc(-n2ccn3c(SCC(N)=O)nnc3c2=O)cc1`, the Inhibition in the test with Staphylococcus aureus was found to be 8.32%; in the test with Escherichia coli it was 3.76%.
The like results for `O=c1n(Cc2ccc3c(c2)OCO3)nc2ccc(-c3ccccc3)nn12` were, in that order, 12.41% and -0.49%.
For `COc1ccc(NC(=O)Cn2nc3ccc(-c4ccc(Cl)cc4)nn3c2=O)cc1OC`, in that order: -0.18% and -4.63%.
For `COc1cccc(CNC(=O)CCc2nnc3ccc(-c4ccc(C)cc4)nn23)c1`, in that order: 16.4% and -0.37%.
In the case of `CSc1cccc(NC(=O)Cn2nc3c(Sc4ccccc4)nccn3c2=O)c1`, the Inhibition with Staphylococcus aureus is -5%; in the test on Escherichia coli, -10.44%.
In the case of `COc1cccc(CNC(=O)Cn2nc3c4cc(-c5cc(C)ccc5C)nn4ccn3c2=O)c1OC`, the Inhibition with Staphylococcus aureus is listed as 2.74%; in the test with Escherichia coli, -0.3%.
The like results for `CC(C)n1c(=O)c2ccc(C(=O)NC3CCCC3)cc2n2c(=O)n(Cc3cccc(C(F)(F)F)c3)nc12` were, in that order, 8.2% and 0.25%.
The like results for `Cc1ccc(-c2ccc3nn(CC(=O)NC4CCCCC4)c(=O)n3n2)cc1C` were, in that order, 8.8% and 0.07%.
The like results for `CCOc1ccc(-n2ccn3c(SCC(=O)NCc4ccccc4Cl)nnc3c2=O)cc1` were, in that order, 3.68% and -5.16%.
As to `Cc1ccc(C)c(Cn2nc3c(=O)n(-c4ccc(C)c(C)c4)ccn3c2=O)c1`, the Inhibition in the test on Staphylococcus aureus is on record as 6.02%; in the test on Escherichia coli, -6.59%.
For `COc1ccccc1CNC(=O)Cn1nc2c(SCc3ccc(Cl)cc3)nccn2c1=O`, in that order: 6.37% and -3.98%.
The like results for `Cc1cc(C)cc(Nc2nc(C)cc3nn(CC(=O)Nc4ccccc4)c(=O)n23)c1` were, in that order, 4.32% and -6.45%.
Regarding `Cc1nnc2c(SCC(=O)Nc3cccc(Br)c3)nc3ccccc3n12`, the Inhibition in the test on Staphylococcus aureus is given as -13.66%; in the test with Escherichia coli it was -1.77%.
The like results for `Cc1cc(C)cc(N(Cc2cccc(F)c2)S(=O)(=O)c2cccn3c(C)nnc23)c1` were, in that order, 2.22% and -5.24%.
The like results for `COc1cccc(-n2ccn3c(SCC(=O)c4cc(C)ccc4C)nnc3c2=O)c1` were, in that order, 11.66% and -1.7%.
Take `O=C(CSc1nnc2c3cc(-c4ccccc4)nn3ccn12)Nc1cccc(Br)c1`: the results for the Inhibition in the test with Staphylococcus aureus and in the test with Escherichia coli were 9.78% and 2.01%, respectively.
For `Cc1ccc(-c2cc3c4nn(CC(=O)NCc5ccc(Cl)cc5)c(=O)n4ccn3n2)cc1C`, in that order: 6.87% and 6.43%.
`Cc1cccc(NC(=O)Cn2nc3c4cc(-c5ccc(Cl)cc5)nn4ccn3c2=O)c1`: the Inhibition in the test with Staphylococcus aureus was 3.19%; with Escherichia coli, -7.53%.
The like results for `C=Cc1ccc(CN(c2ccc(F)c(F)c2)S(=O)(=O)c2cccn3cnnc23)cc1` were, in that order, -2.72% and -13.7%.
The like results for `Cc1nnc2ccc(S(=O)(=O)N(Cc3ccc(F)cc3)c3ccc(Cl)cc3)cn12` were, in that order, 3.43% and -7.02%.
Consider `COc1cccc(Sc2nc3ccccc3n3c(=O)n(CC(=O)N4CCCc5ccccc54)nc23)c1`, for which the Inhibition in the test on Staphylococcus aureus is on record as -3.45%; in the test with Escherichia coli, -7.6%.
For `O=C(CSc1nnc2c(=O)n(-c3ccc(F)c(F)c3)ccn12)c1ccccc1Cl`, in that order: 3.6% and -5.26%.
The like results for `CCOC(=O)c1cccc(NC(=O)Cn2nc3c(Oc4cccc(C)c4C)nccn3c2=O)c1` were, in that order, -16.27% and -3.26%.
For `Cc1ccc(NC(=O)Cn2nc3c(Sc4ccccc4)nccn3c2=O)c(C)c1`, in that order: 5.22% and -4.74%.
For the compound `CC(C)c1ccc(Oc2nc3ccccc3n3c(=O)n(CC(=O)Nc4ccc5c(c4)OCO5)nc23)cc1`, the Inhibition was found to be 7.37% in the test with Staphylococcus aureus and 4.92% in the test with Escherichia coli.
For `O=C(Cn1nc2ccc(SCc3ccc(Cl)cc3)nn2c1=O)Nc1ccc2c(c1)OCO2`, in that order: 9.4% and -2.43%.
`Cc1ccccc1CN(c1ccc(C(C)C)cc1)S(=O)(=O)c1cccn2c(C)nnc12`: the Inhibition is given as 9.54% in the test on Staphylococcus aureus and -1.18% in the test on Escherichia coli.
For `Cc1cccc(C)c1NC(=O)Cn1nc2c3c4c(sc3ncn2c1=O)CCCC4`, in that order: 7.51% and -3.38%.
For `COc1ccc(CN(c2ccc(F)cc2)S(=O)(=O)c2ccc3nnc(C)n3c2)cc1F`, in that order: -10.32% and -13.96%.
The like results for `CC(C)Cn1c(=O)c2sccc2n2c(=O)n(CC(N)=O)nc12` were, in that order, -15.52% and -14.55%.
In the case of `O=S(=O)(c1ccc2nncn2c1)N(Cc1ccc(F)cc1)c1ccc(F)c(F)c1`, the Inhibition is -11.56% in the test on Staphylococcus aureus and -13.53% with Escherichia coli.
Consider `CCc1ccc(N(Cc2cccc(OC)c2)S(=O)(=O)c2cccn3cnnc23)cc1`, for which the Inhibition is on record as 17.37% in the test on Staphylococcus aureus and 2.31% in the test with Escherichia coli.
With `COc1ccc(-c2noc(Cn3nc4ccc(-c5ccccc5)nn4c3=O)n2)cc1OC`, the figures for the Inhibition in the test on Staphylococcus aureus and in the test with Escherichia coli were 7.44% and -3.1%, respectively.
For `CCCCN(C)C(=O)CSc1nnc2c(=O)n(Cc3ccc(F)cc3)ccn12`, in that order: 7.74% and -2.27%.
As to `O=C(Cn1nc2c(N3CCOCC3)nc3ccccc3n2c1=O)NCc1ccccc1Cl`, the Inhibition is -2.26% in the test with Staphylococcus aureus and -4.63% with Escherichia coli.
With `COc1cc(OC)c(NC(=O)Cn2nc3c(Sc4cccc(C)c4)nccn3c2=O)cc1Cl`, the Inhibition is reported as 10.36% in the test on Staphylococcus aureus and -1.94% with Escherichia coli.
In the case of `CC(C)c1nnc2c(=O)n(CC(=O)Nc3cccc(Cl)c3)c3ccccc3n12`, the figures for the Inhibition in the test on Staphylococcus aureus and with Escherichia coli were 5.77% and -3.24%, respectively.
For `Cc1ccc(Cn2nc3c(=O)n(-c4cccc(F)c4)ccn3c2=O)cc1`, in that order: 6.58% and -11.98%.
For `Cc1ccc(-n2ccn3c(=O)n(Cc4c(F)cccc4Cl)nc3c2=O)cc1C`, in that order: 10.39% and -0.86%.
Take `CSc1cccc(NC(=O)Cn2c(=O)c3nnc(C)n3c3ccccc32)c1`: the Inhibition with Staphylococcus aureus is on record as -2.91%; with Escherichia coli, 2.47%.
The like results for `COc1ccc(Cl)cc1NC(=O)CSc1nc2ccccc2n2c(C(C)C)nnc12` were, in that order, -6.36% and -1.47%.
The like results for `Cc1ccc(C)c(-c2cc3c4nnc(SCC(=O)Nc5cccc(Br)c5)n4ccn3n2)c1` were, in that order, 0.42% and -9.35%.
Take `Cc1ccc(Oc2nccn3c(=O)n(CC(=O)NCc4ccccc4Cl)nc23)cc1`: the Inhibition in the test with Staphylococcus aureus is recorded as 12.36%; in the test on Escherichia coli it was -4.03%.
On to `Cc1ccc(Sc2nccn3c(=O)n(CC(=O)Nc4ccc(Br)cc4C)nc23)c(C)c1`, for which the Inhibition in the test on Staphylococcus aureus was -15.15%; in the test with Escherichia coli, -16.85%.
The like results for `CCCCOc1ccc(-c2cc3c4nnc(SCC(=O)N(CC)c5ccccc5)n4ccn3n2)cc1` were, in that order, 7.98% and -2.57%.
The like results for `O=C(Cn1nc2c(N3CCOCC3)nccn2c1=O)NCc1ccc(Cl)cc1` were, in that order, 9.06% and 3.48%.
Take `Cc1cccc(NC(=O)Cn2nc3ccc(SC(C)(C)C)nn3c2=O)c1`: the Inhibition in the test on Staphylococcus aureus is on record as 3.72%; in the test with Escherichia coli, -1.06%.
As for `Cc1cc(C)c(NC(=O)CSc2nnc3ccc(C(=O)Nc4cccc(F)c4)cn23)c(C)c1`, the Inhibition was determined as 12.67% in the test on Staphylococcus aureus and 2.09% in the test on Escherichia coli.
The like results for `CCc1ccccc1Sc1nccn2c(=O)n(CC(=O)Nc3ccc(OC)cc3)nc12` were, in that order, -2.16% and -10.01%.
The like results for `COc1ccccc1N1CCN(C(=O)CSc2nc3ccccc3n3c(C(C)C)nnc23)CC1` were, in that order, 1.01% and 3.41%.

The record behind these values is ChEMBL document CHEMBL4513146, “CO-ADD screening of Karazin Kharkiv National University (Ukraine) compounds”.
